Data: PubChem BioAssay (Tox21)
Results filed as inconclusive are left out. Values without a mark were called inactive. Activity calls are given as the source filed them. Calls follow the shape of the dose curve; as a rule, active = well fitted cell-killing curve with a large enough effect in the repeat runs; inconclusive = weak or mixed curves; inactive = no such curve, though single readings can be large or run the other way.

test: qHTS assay to identify small molecule antagonists of the androgen receptor (AR) signaling pathway - cell viability counter screen (AID 743033; also: nearly all actives have a fitted effect of over 45% in size); conditions: AR-bla HEK293 viability, CellTiter-Glo luminescence, 16 h; series mostly up to 58.5 µM; activity change, negative = cytotoxicity: at the top concentration
% is scaled to controls: 0 for no effect and ±100 for the full control effect.

SMILES | activity change, negative = cytotoxicity | outcome
O=C(O)C(=O)Cc1c[nH]c2ccccc12 | -16% | –
CS(=O)(=O)c1ccc([C@@H](O)[C@@H](CF)NC(=O)C(Cl)Cl)cc1 | 4.51% [at 27 µM] | –
COc1ccc2nc(NC(=O)Nc3ccccc3)sc2c1 | -17.7% | –
O=c1oc2c(O)c(O)cc3c(=O)oc4c(O)c(O)cc1c4c23 | 26.3% | –
CCC(=O)Nc1ccc(O)cc1 | -5.01% | –
Cc1nnc(SCC2=C(C(=O)O)N3C(=O)[C@@H](NC(=O)Cn4cnnn4)[C@H]3SC2)s1 | 8.58% | –
Cc1ccc([N+](=O)[O-])c(N)c1 | 0.603% | –
CCCOCCC | 1.88% | –
C=CC1CO1 (stereo not given) | 7.84% [at 78.9 µM] | –
Cc1ccc(C(C)C)cc1O | -11.4% | –
O=C1CCCCCCCCCCC(=O)OCCO1 | -22.6% | –
COc1cc(Cl)ccc1Cl | -3.25% [at 78.9 µM] | –
CCNCCO | -5.75% | –
CCc1nnc(NS(=O)(=O)c2ccc(N)cc2)s1 | 6.3% | –
FC(F)(F)c1ccccc1 | 4.63% | –
CC(C)OC(C)C | -3.7% [at 78.9 µM] | –
ClC(Cl)Cl | – | inactive
CCCN(CCC)C(=O)C(CCC(=O)O)NC(=O)c1ccccc1 (stereo not given) | 0.53% | –
CC1(C)O[C@@H]2C[C@H]3[C@@H]4CCC5=CC(=O)CC[C@]5(C)[C@@]4(F)[C@@H](O)C[C@]3(C)[C@]2(C(=O)CCl)O1 | 0.313% [at 27 µM] | –
O=C(O[C@@H](C(=O)O)[C@@H](OC(=O)c1ccccc1)C(=O)O)c1ccccc1 | 2.76% [at 78.9 µM] | –
